CYP2C9 act = human CYP2C9 activators, primary screen, biochemical, luminescence; AID 1024, 2008; 1.4% of 96,000 active; recombinant CYP2C9, luciferin-H conversion; active compounds read high; factor 1 = untreated enzyme, 0 = blocked; activation factor at 5 µM;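 active means activation factor of 2 or more for CYP2C9 at a 5 µM dose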;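 further: 0 = sulfaphenazole-blocked wells and 1 = vehicle-only wells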
CYP2C19 act = human CYP2C19 activators, primary screen, biochemical, luminescence; Cytochrome P450 2C19 (Homo sapiens), P33261; recombinant CYP2C19, luciferin-H EGE luminescence; active compounds read high; 0 = fully inhibited enzyme, 1 = untreated enzyme; activation factor at 5 µM; 96,000 tested, under 10 active; AID 1025, 2008;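 active means activation factor of at least 2 at 5 µM in the primary screen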;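 further: 0 = wells with 2.5 mM tranylcypromine and 1 = vehicle-only wells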
Target sequence (P33261 whole entry, looked up): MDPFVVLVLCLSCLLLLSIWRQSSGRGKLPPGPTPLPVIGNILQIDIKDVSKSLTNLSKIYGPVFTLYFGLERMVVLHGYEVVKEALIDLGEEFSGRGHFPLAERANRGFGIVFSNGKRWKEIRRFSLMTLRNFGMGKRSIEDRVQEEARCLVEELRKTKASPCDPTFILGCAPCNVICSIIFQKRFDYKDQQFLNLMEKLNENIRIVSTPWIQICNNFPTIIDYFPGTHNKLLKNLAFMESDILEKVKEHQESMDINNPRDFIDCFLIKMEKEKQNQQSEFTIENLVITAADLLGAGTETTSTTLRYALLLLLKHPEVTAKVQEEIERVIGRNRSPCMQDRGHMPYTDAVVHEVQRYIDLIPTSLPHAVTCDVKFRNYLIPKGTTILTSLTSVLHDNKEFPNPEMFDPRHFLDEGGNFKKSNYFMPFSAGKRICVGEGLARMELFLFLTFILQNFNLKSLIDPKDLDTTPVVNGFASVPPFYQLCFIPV
CYP2C9 inhib = blockers of cytochrome P450 2C9 activity – biochemical, luminescence, ADME assay, primary screen. P11712. CYP2C9 Supersomes, luciferin-H conversion. inhibition, % at 5 µM. 20% of 96,000 active. AID 777, 2007;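 active means blocking of liver enzyme CYP2C9 beyond about 50% at 5 µM, limit read from the data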
CYP2C19 inh = blockers of cytochrome P450 2C19 activity – biochemical, luminescence, ADME assay, primary screen | P33261 | CYP2C19 Supersomes, luciferin-H EGE luminescence, 30 min | inhibition, % at 5 µM | 21% of 96,000 active | AID 778, 2007;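 active means CYP2C19 inhibition above a set limit at 5 µM in the primary screen, cut at about 50% in these data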;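 further: plate controls were negative control wells for no effect and 2.5 mM tranylcypromine positive control for full effect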
PostGolgi yeast = phenotypic screen on post-Golgi transport, primary screen. post-Golgi transport phenotypic cell assay. inhibition, % at 10 µM. 0.9% of 98,000 active. AID 739, 2007;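 further: yeast cells grown in 1536-well plates; yeast grown about 18 h at 30C before absorbance read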
PostGolgi ctrl = growth inhibition of yeast control strain, primary screen, counter-screen for post-Golgi transport modulator project. efflux-deficient yeast background strain, growth absorbance A615, 16 h. inhibition, % at 10 µM. 5% of 98,000 active
Starred values were filed as active, the others as inactive; . = no result shown. This is a sample that favours compounds with a hit; in the whole collection about 32% have one here. Unless noted, no stated cut-off is given here; in the data, active means inhibition above about 30%; inactive means the rest.

SMILES	CYP2C9 act	CYP2C19 act	CYP2C9 inhib	CYP2C19 inh	PostGolgi yeast	PostGolgi ctrl
CCCCNc1c([N+](=O)[O-])cc(C)cc1[N+](=O)[O-]	0.8	0.9	19.7	14.2	10.7	16.8
COc1cc(C(=O)N2CCN(c3cccc(C)c3C)CC2)cc(OC)c1OC	.	.	.	.	2.6	16.5
COc1ccc(C(C)C)cc1S(=O)(=O)Nc1ccccn1	1	0.9	0.6	13.8	-2.0	11.2
O=c1[nH]c2cc(Cl)ccc2n1-c1ccccc1	0.9	0.5	13.6	50.1*	-6.4	24.2
CCOC(=O)CSc1nc2c(sc(=S)n2-c2ccccc2OC)c(=O)n1Cc1ccco1	0.5	0.1	54.6*	85.2*	2.3	19.1
CCc1ccc2c(CC(=O)Nc3nnc(C4CC4)s3)coc2c1	0.5	0.8	45.7	17.2	8.8	-2.4
CCC(C)(C)NC(=O)C(c1cccnc1)N(CCOC)C(=O)Cn1nnc2ccccc21 (centres undefined)	0.9	0.9	5.2	7.5	4.4	1.3
O=C(Cc1cccs1)NCc1ccc(F)cc1	1.1	0.8	-10.0	21.7	6.9	6.2
C=CCNC(=O)c1onc(CSc2ccc(F)c(F)c2)c1C(=O)O	0.2	0.6	77.0*	43.9	28.2	-6.9
Cc1ccc(NC(=O)CN2C(=O)COc3ccc(C)cc32)nc1	1	0.5	4.4	48.4	-4.7	3.1
O=C(OCCN=C1NS(=O)(=O)c2ccccc21)c1ccccc1	0.1	0.6	85.4*	43.8	0.6	-0.1
CN(C)S(=O)(=O)c1ccc2oc(SCC(=O)NCC(F)(F)F)nc2c1	0.9	0.9	11.2	14.8	-4.0	-1.7
CC(C)(C)c1nnc(NC(=O)NS(=O)(=O)c2ccccc2)s1	0.8	1	20.6	-3.2	-22.4	15.8
Cc1ccc(-n2nnnc2SCn2nnc3ccccc3c2=O)c(C)c1	1.7	0.7	-65.9	30.2	-2.3	19.8
CC(C)c1ccc(SCc2noc(C(=O)NCC3CCCO3)c2C(=O)O)cc1 (centres undefined)	0.4	0.8	60.7*	20.6	10.2	-12.7
O=S(=O)(Cc1cc(Sc2ccc(Cl)cc2)nc(-c2ccccc2)n1)c1ccccc1	0.2	0.3	80.6*	65.3*	-3.7	-7.2
CC(=O)CCc1c(C)[nH]c2ccccc2c1=O	2.2*	1.1	-116.6	-6.6	8.4	-1.9
O=C(Cc1c[nH]c2ccccc12)Nc1nccs1	0.8	0.5	20.7	54.6*	-12.3	-8.6
Cn1c(CSCc2ccccc2Cl)nnc1SCC(=O)Nc1nccs1	0.4	0.5	61.3*	49.0	9.6	7.8
Cc1nnsc1C(=O)NC(C)C12CC3CC(CC(C3)C1)C2 (centres undefined)	0.8	0.5	24.5	52.1*	0.0	6.5
COc1ccc(O)c(C(=O)c2cc(C#N)c(=O)n(CC3CCCO3)c2)c1 (centres undefined)	0.8	0.9	18.2	9.4	-3.1	16.8
CC1(C)C(=O)OC(c2ccccc2)C2(CCCC2)C1=O (centres undefined)	0.8	0.1	21.4	90.3*	-4.0	16.1
COC(=O)c1nnn(CC(=O)Nc2cc(Cl)ccc2C)c1C(=O)OC	0.5	0.4	54.3*	55.4*	-7.2	5.6
O=C(/C=C/c1ccccc1)NCCSCc1ccccc1Cl	0.4	0.7	57.4*	34.7	0.5	9.8
N#CCCSc1ccccc1NC(=O)c1ccc(S(=O)(=O)N2CCCC2)cc1	0.2	0.8	75.6*	19.2	-8.8	-0.6
O=C(NCc1ccco1)c1ccc(Cn2c(=O)c3ccccc3n(Cc3cccc(F)c3)c2=O)cc1	0.4	0.2	60.8*	80.3*	2.0	-0.3
N#CC1(c2nc3ccccc3[nH]2)CC1c1ccc2c(c1)OCO2 (centres undefined)	0.4	0.1	64.0*	91.9*	10.2	-8.9
CCOc1c(OC)cccc1C1CC(=O)Nc2cc3c(cc21)OCCO3 (centres undefined)	0.3	0.1	69.7*	93.9*	-0.6	4.7
Cn1c(Cn2c(C(F)(F)F)nc3ccccc32)nc2ccccc21	1	0.7	4.3	26.8	-5.2	-3.8

High-throughput results deposited in PubChem by several laboratories.
